We go through 55 compounds from PubChem BioAssay AID624173 (National Center for Advancing Translational Sciences (NCATS), 2012).

In all, about 410,000 compounds went through this assay and about 490 (0.12%) were called active. Where a call stands in place of a potency, no number is given. Not shown: some 1% with an inconclusive outcome. Only a selection was taken, and actives are over-represented in it overall. A number with no mark means an inactive call. The call rests on the fitted dose curve; in most records, active means well fitted inhibition curve with a large enough effect; inconclusive means small, poorly fitted or top-dose-only effect; inactive means flat fitted curve, though single readings scatter.
Potency means the concentration at half of the fitted maximal effect.

For the experiment, the target named is pyruvate kinase (Trypanosoma brucei) (UniProt Q57TT1). The experiment can be described thus: qHTS of Trypanosoma Brucei Inhibitors. Further: nearly all actives have a fitted effect of over 50% in size. Conditions: TbPYK enzyme, Kinase-Glo Plus ATP luminescence, 45 min; series mostly up to 76.8 µM. An excerpt: Members of the Trypanosomatidae family of parasitic protozoans cause a spectrum of diseases throughout the tropical and subtropical world. Sleeping sickness, caused by two subspecies of Trypanosoma brucei, is endemic to areas of sub-Saharan Africa, while Chagas' disease, a manifestation of Trypanosoma cruzi infection, is prevalent throughout Central and South America. In addition, many species of Leishmania are responsible for a range of cutaneous and visceral diseases, causing ulcers, destructive lesions and kalaazar, a lethal infection of the viscera. These diseases cause severe public health and economic burdens on populations that are often already caught in a tragic cycle of poverty, poor nutrition and disease. Collectively, parasites of the trypanosomatid family infect 30 million people worldwide (~500 million live in endemic areas), and account for ~130K deaths annually. Existing treatments have developed little in the past 50 years, and suffer from toxicity, poor efficacy and resistance; the goal of this project is to develop lead drugs that will be suitable for entry into pre-clinical trials.
Glycolysis in axenically cultured T. cruzi, representing the intracellular pathogenic stage, is also essential for these parasites. {Engel, 1987} This project aims to discover and optimize selective inhibitors of the glycolytic enzyme pyruvate kinase (PYK) from Trypanosoma brucei, the parasite that causes sleeping sickness. […] Trypanosomatid PYKs show significant differences from their human counterparts including only 47-50% sequence identity and different allosteric and activation properties.{Callens, 1992} To this end, a qHTS was done against the MLSMR to discover inhibitors.
NIH Molecular Libraries Probe Production Network [MLPCN]
NIH Chemical Genomics Center [NCGC]
PI Name: Malcolm Walkinshaw, University of Edinburgh
2 uL of TbPYK/substrate buffer (columns 1-3, 5-48) are dispensed into Greiner white solid bottom 1536-well assay plates; column 4 receives only TEA buffer as 0x TbPYK controls. Compounds are then transferred via Kalypsys pin tool equipped with 1536-pin array (10 nL slotted pins, V&P Scientific, San Diego, CA). Following addition of compound, 2 uL of ADP (130 uM final concentration, all columns) is added to initiate the reaction. The plates are then incubated at room temperature for 45 minutes. Kinase-Glo Plus reagent is added (3 uL) and plates incubated for 10 minutes, before being transferred to a ViewLux high-throughput CCD imager (PerkinElmer) wherein single end-point measurements of luminescence are acquired using a clear filter. All reagents are diluted in an assay buffer consisting of 50 mM TEA (pH 7.2), 100 mM KCl, 10 mM MgCl2, 0.05% BSA and 0.01% Tween-20.
All screening operations will be performed on a fully integrated robotic system (Kalypsys, San Diego, CA) containing one RX-130 and two RX-90 anthropomorphic robotic arms (Staeubli, Duncan, SC). Library plates will be screened starting from the lowest and proceeding to the highest concentration. Vehicle-only plates, with DMSO being pin-transferred to columns 5-48, will be inserted uniformly at the beginning and the end of each library in order to monitor and record any shifts in the background, which can be affected by reagent dispensers or loss in enzyme activity over time. Screening data will be corrected, normalized, and concentration-effect relationships will be derived by using publicly-available curve fitting algorithms developed in-house (http://ncgc.nih.gov/pub/openhts).
For the compound `CC(C)CC1C(=O)N2CCCC2C2(O)OC(NC(=O)C3CC4c5cccc6[nH]cc(c56)CC4N(C)C3)(C(C)C)C(=O)N12` (stereo not given), the Potency result is “inactive”.

Consider `Cc1ccc(NC(=O)Cn2c(=O)n(-c3ccccc3)c(=O)c3c4c(sc32)CCCC4)cc1`, for which the Potency result is “inactive”. On the same count and under the same terms, the entry for `CC(C)NC(=O)N1CC[C@@]2(CCCN(C(=O)c3ccco3)C2)C1` is “inactive”; for `CCCc1c2oc(C(=O)O)cc(=O)c2cc2c(=O)cc(C(=O)O)n(CC)c12` it is “inactive”. On the same count and under the same terms, the entry for `COc1cc(C[C@H](C)N)c(OC)cc1Br` is “inactive”; for `c1ccc(Cc2c(-c3ccco3)nc3c4ccccc4ccn23)cc1` it is “inactive”.

For `CC(C)NC(=O)N1CCC2(CC1)CCN(C(=O)c1cccn1C)CC2`, the Potency entry is “inactive”. Still for that read-out and setting: the entry for `CCOC(=O)c1c(NC(=O)CSc2cn(CCNC(=O)c3cccc(C(F)(F)F)c3)c3ccccc23)sc2c1CCC2` is “inactive”; for `COc1ccc(-c2nc3cnc(OC)nc3n(Cc3ccc(F)cc3)c2=O)cc1` it is “inactive”.

As for `O=C(c1ncn2c1c(=O)[nH]c1ccccc12)N1CCc2ccccc2C1`, the Potency entry is “inactive”.

Take `O=C(c1cnccn1)N1CCC2(CCCN(Cc3ccccc3)C2)CC1`: the Potency entry is “inactive”. On the same count and under the same terms, the same measure for `COc1cc([C@@H]2c3cc4c(cc3[C@@H](O[C@@H]3O[C@@H]5CO[C@@H](C)O[C@H]5[C@H](O)[C@H]3O)[C@H]3COC(=O)[C@H]23)OCO4)cc(OC)c1OP(=O)(O)O`: “inactive”. On the same count and under the same terms, the same measure for `O=C(/C=C/c1cccc(F)c1)NC1CC1`: “inactive”; for `CCNC[C@H](O)c1cccc(O)c1`: “inactive”. The same measure, in the same setting: the same measure for `COCCn1c(=O)c(-c2ccc(OC)cc2)nc2cnc(Oc3cccc(Cl)c3)nc21`: “inactive”; for `Cc1cc(-c2csc(N)n2)c(C)n1-c1ccccc1`: “inactive”. For `COC(=O)[C@@H]1CC2=CC(=O)CC[C@]2(C)[C@@]23O[C@@H]2C[C@@]2(C)[C@@H](CC[C@@]24CCC(=O)O4)[C@H]13`, the Potency result was “inactive”.

On to `CCOc1ccc(NS(=O)(=O)c2ccc(N)cc2)nn1`, for which the Potency entry was “inactive”. The same measure, in the same setting: the entry for `O=c1c(-c2ccc(F)cc2)nc2cnc(N3CCOCC3)nc2n1-c1ccccc1` is “inactive”.

In the case of `CS(=O)(=O)N1CCC2(CC1)CN(c1ccncc1)C2`, the Potency entry is “inactive”.

Regarding `CC1(C)[C@H](O[C@H]2O[C@H](C(=O)O)[C@@H](O)[C@H](O)[C@H]2O[C@@H]2O[C@H](C(=O)O)[C@@H](O)[C@H](O)[C@H]2O)CC[C@@]2(C)[C@H]1CC[C@]1(C)[C@H]2C(=O)C=C2[C@H]3C[C@@](C)(C(=O)O)CC[C@]3(C)CC[C@]21C`, the Potency entry was “inactive”.

For the compound `O=P(O)(O)OC[C@H](O)CO`, the Potency result was “inactive”. Consider `Cn1cccc1C(=O)N1CCC2(CC1)CN(c1cccc(-c3ccccc3)c1)C2`, for which the Potency entry was “inactive”. Same read-out and setting: the entry for `COc1ccnc(C[S@@](=O)[C@@H]2Nc3ccc(OC(F)F)cc3N2)c1OC` is “inactive”. For the compound `Cc1nc2cnc(N3CCNCC3)nc2n(Cc2ccc(F)cc2)c1=O`, the Potency entry is “inactive”. Still for that read-out and setting: the entry for `CC1(C)NC(=O)N(CC(=O)Nc2ccc(-c3ccccc3)cc2)C1=O` is “inactive”; for `Nc1ccccc1SC(C[N+](=O)[O-])c1ccccc1` (stereo not given) it is 12.6 µM (active); for `Cc1cc2nc(-c3ccco3)c(Cc3cccc(F)c3)n2c(C)c1Br` it is “inactive”. Regarding `CC(C)=CCN1CC[C@@]2(C)c3cc(O)ccc3C[C@H]1[C@@H]2C`, the Potency entry is “inactive”. With `CN1CCCC(=C(c2cccs2)c2cccs2)C1`, the Potency entry was “inactive”. Still for that read-out and setting: the entry for `C[C@]12CCC3[C@@H](CCC4=CC(=O)CC[C@@]43C)C1CCC2OC(=O)CCc1ccccc1` (stereo not given in full) is “inactive”. Still for that read-out and setting: the entry for `CO[C@]12CC[C@@]3(C[C@@H]1[C@](C)(O)C(C)(C)C)[C@@H]1Cc4ccc(O)c5c4[C@@]3(CCN1CC1CC1)[C@H]2O5` is “inactive”; for `Cc1cccc(C)c1NC(=O)NC1=CCCN1C` it is “inactive”; for `O=C(c1cc(C(F)(F)F)cc(C(F)(F)F)c1)N1CCC[C@@]2(CCN(c3ccccn3)C2)C1` it is “inactive”. Regarding `CCCC(=O)O[C@]1(C(=O)COC(=O)CC)CC[C@@H]2[C@@H]3CCC4=CC(=O)CC[C@]4(C)[C@H]3[C@@H](O)C[C@@]21C`, the Potency entry was “inactive”.

`CCCCC(=O)OCC(=O)[C@H]1[C@H](C)C[C@@H]2[C@@H]3C[C@@H](F)C4=CC(=O)C=C[C@]4(C)[C@@]3(F)[C@@H](O)C[C@@]21C`: the Potency result was “inactive”. For the compound `NCCCCC(N)C(=O)O` (stereo not given), the Potency entry was “inactive”. Still for that read-out and setting: the same measure for `CC1(C)OC[C@@H](COC(=O)CCc2ccc(OC[C@@H](O)CNCCNC(=O)N3CCOCC3)cc2)O1`: “inactive”. Same read-out and setting: the same measure for `CCOc1ccc(N2C(=O)/C(=C/c3ccc(C)o3)N(C)C2=S)cc1`: 28.2 µM (active).

Consider `COc1ccc(OC)c([C@H](O)CNC(=O)CN)c1`, for which the Potency result was “inactive”.

As to `CCC(=O)N1CCc2cc(Br)cc(S(=O)(=O)Nc3ccc(C)cc3C)c21`, the Potency result is “inactive”. Still for that read-out and setting: the same measure for `CC(=O)OCC(=O)[C@@]1(O)CC[C@@H]2[C@H]3CCC4=CC(=O)C=C[C@]4(C)[C@]3(F)[C@@H](O)C[C@@]21C`: “inactive”.

For `COc1ccc(C(=O)N2CCC3(CC2)CCN(c2ccccn2)CC3)cc1`, the Potency result is “inactive”. In the case of `Cc1ccc(S(=O)(=O)NC(=O)NN2C[C@H]3CCC[C@@H]3C2)cc1`, the activity, negative = inhibition was 1.84% [at 33.2 µM]. With `CC(=O)N1CCC2(CCCN(Cc3ccc(C#N)cc3)C2)CC1`, the Potency entry is “inactive”.

For the compound `C=CCn1c(C)cc(C2=NNC(=NCC)SC2)c1C`, the Potency was 17.8 µM (active). Consider `NC(=O)C(=O)N/N=C/c1ccc([N+](=O)[O-])o1`, for which the Potency result was “inactive”. Same read-out and setting: the entry for `Cc1ccc(-c2ncc(Cl)cc2-c2ccc(S(C)(=O)=O)cc2)cn1` is “inactive”; for `CC(=O)O[C@]1(C(C)=O)CC[C@@H]2[C@@H]3C=C(C)C4=CC(=O)CC[C@@]4(C)[C@H]3CC[C@]21C` it is “inactive”.

Consider `CC(C)(O/N=C(\C(=O)N[C@@H]1C(=O)N2C(C(=O)[O-])=C(C[n+]3ccccc3)CS[C@@H]12)c1csc(N)n1)C(=O)O`, for which the Potency entry was “inactive”. Turning to `COc1ccc(-n2c(-c3ccc(OC)c(OC)c3)n[nH]c2=S)cc1`, the Potency is 3.98 µM (active). On the same count and under the same terms, the entry for `COC(=O)N1CCC2(CCCN(c3ccncc3)C2)CC1` is “inactive”; for `CCCCC1C(=O)NC(=O)N(C2CCCCC2)C1=O` (stereo not given) it is “inactive”. Regarding `O=C(O)CCC(=O)O`, the Potency entry is “inactive”. Still for that read-out and setting: the same measure for `O=C1c2c(O)cccc2[C@@H]([C@@H]2O[C@H](CO)[C@@H](O)[C@H](O)[C@H]2O)c2cc(CO)cc(O)c21`: “inactive”.
